From PubChem BioAssay
In the library only some 7.9% were active in any assay of this set; here they are far more common.
HT1080-NT tox: kills 2HG-producing HT-1080-NT fibrosarcoma cells. HT-1080-NT fibrosarcoma viability, CellTiter-Glo ATP luminescence, 48 h. AID 686970. Potency, µM (titrated, usually from 46.1 µM), actives largely listed as cytotoxic. 360,000 tested, 1.6% active;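 also: NT is the 2HG producing partner of a matched IDH1 knockdown line; nearly all actives have a fitted effect of over 55% in size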
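Viability by CellTiter-Glo luminescence after 48 h compound exposure at 37C of HT-1080-NT cells (750/well, RPMI, 5% FBS). % activity scaled between DMSO wells and medium-only wells, then curve-fitted and categorized by curve class.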
MCF10A rerep: induces DNA re-replication in MCF 10a normal breast cells; 350,000 tested, 2.9% active; MCF 10A DNA re-replication, Hoechst nuclear intensity, 48 h; AID 624296; Potency, µM (doses to about 46.1 µM), usual class: activators; also: nearly all actives have a fitted effect of over 50% in size
HT1080 IDH1KD tx: kills HT-1080 cells with IDH1 knockdown | Potency, µM (top dose mostly 46.1 µM), most hits filed as cytotoxic | AID 686971 | 360,000 tested, 2% active | HT-1080 IDH1 knockdown viability, ATP luminescence, 48 h
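Luminescent ATP read-out (CellTiter-Glo, 10 min at room temperature) after 48 h compound exposure at 37 °C gave viability of IDH1-knockdown HT-1080 cells. Activity was normalised to DMSO and cell-free wells, then fitted as concentration-response curves.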
SW480 rerep: induces DNA re-replication in SW480 colon adenocarcinoma cells; 340,000 tested, 1.8% active; AID 624297; Potency, µM (doses to about 46.1 µM), actives largely listed as activators; SW480 DNA re-replication, Hoechst DNA content imaging, 48 h; also: nearly all actives have a fitted effect of over 55% in size
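250 cells/well; 23 nL cpd via pin tool; 48 hr, 37 C, 5% CO2; Hoechst 40 min; imager read of total nuclear intensity, ex 405/em 500-530 nm.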
KB-3-1 cytotox: KB-3-1 parental cell cytotoxicity | KB-3-1 viability, CellTiter-Glo ATP luminescence, 72 h | AID 1347075 | 400,000 tested, 1.4% active | Potency, µM (highest dose often 46.1 µM), usual class: cytotoxic; also: nearly all actives have a fitted effect of over 60% in size
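Luminescent ATP read-out (CellTiter-Glo) measures survival of drug-naive KB-3-1 cells after 72 h compound exposure at 37 °C. Titration series was screened from lowest to highest concentration, with DMSO vehicle plates as background controls.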
KB-V1 cytotox: kills drug-selected multidrug resistant KB-V1 cells; KB-V1 MDR cells viability, CellTiter-Glo, 72 h; Potency, µM (highest dose often 46.1 µM), hits mostly cytotoxic; 400,000 tested, 3.4% active; also: nearly all actives have a fitted effect of over 60% in size
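Drug-selected KB-V1 cells, grown in DMEM lacking phenol red with 10% FBS, receive compound titrations; after three days at 37 degrees C, surviving cell ATP is quantified by CellTiter-Glo luminescence and responses normalized and curve-fitted.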
Of the large screens only hits and unclear results are named; the others gave an inactive call. Calls follow the shape of the dose curve; as a rule, active = well fitted curve in the direction sought with a large enough effect; inconclusive = small, poorly fitted or top-dose-only effect, or another doubt; inactive = no such curve, though single readings can be large; an effect the other way counts as inactive or inconclusive.

Nc1ccc(N2CCCCC2)cc1N1CCCCC1	HT1080-NT tox inconclusive, MCF10A rerep 21µM, SW480 rerep inconclusive
O=C(Nc1ccc(F)c(F)c1)c1cnc(-c2ccccc2)nc1-c1ccccc1	HT1080-NT tox inconclusive, MCF10A rerep 13µM, HT1080 IDH1KD tx inconclusive
CC(C(=O)NC1CCCC1)N1CCN(Cc2ccccc2)CC1 (stereo unspecified)	none
CC1=C(C#N)C(c2cn(-c3ccccc3)nc2-c2cccs2)C(C#N)=C(C)N1	HT1080-NT tox inconclusive, HT1080 IDH1KD tx inconclusive, KB-3-1 cytotox inconclusive
CC(=O)N1CCN(c2ccc(NC(=O)c3ccccc3Cl)cc2)CC1	none
C[C@H]1CCC/C=C/[C@@H]2C[C@H](O)C[C@H]2[C@H](O)[C@H](S(=O)c2ccc(O)cc2)CC(=O)O1 (stereo partly specified)	HT1080-NT tox inconclusive, HT1080 IDH1KD tx 0.15µM, SW480 rerep inconclusive, KB-3-1 cytotox 0.0092µM, KB-V1 cytotox inconclusive
CCN1CCN(c2ccc(NC(=O)COc3ccccc3Cl)cc2)CC1	MCF10A rerep inconclusive
Cc1cc(C)cc(OCCNC(=O)c2cc(S(=O)(=O)N3CCOCC3)ccc2F)c1	HT1080-NT tox inconclusive, HT1080 IDH1KD tx inconclusive, SW480 rerep inconclusive, KB-3-1 cytotox 23.1µM, KB-V1 cytotox inconclusive
COc1ccc(N(C(=O)c2snc(C(N)=O)c2N)C(C(=O)NCC2CCCO2)c2ccc(C)o2)cc1OC (stereo unspecified)	SW480 rerep inconclusive
Cc1ccc(CN2[C@H]3CCCC[C@@H]3OCCS2(=O)=O)cc1	KB-V1 cytotox inconclusive (no result: HT1080-NT tox, MCF10A rerep, HT1080 IDH1KD tx, SW480 rerep)
COc1ccc2cc(/C=N/NC(=O)c3ccc(CN(c4cccc(Cl)c4Cl)S(C)(=O)=O)cc3)c(Cl)nc2c1	HT1080-NT tox inconclusive, MCF10A rerep inconclusive, HT1080 IDH1KD tx inconclusive, KB-3-1 cytotox 2.6µM, KB-V1 cytotox inconclusive
COc1cccc2nc3cc(C)c(C)cc3nc12	HT1080-NT tox 18µM, HT1080 IDH1KD tx 8.2µM, KB-V1 cytotox inconclusive
COc1ccc(-c2csc(C(O)(c3ccccc3)C(F)(F)F)n2)cc1 (stereo unspecified)	HT1080-NT tox inconclusive, HT1080 IDH1KD tx inconclusive (no result: MCF10A rerep, SW480 rerep)
Nc1c(Cl)cnn(-c2ccccc2)c1=O	none
CCOC(=O)[C@]12CCCC=C1N(CCC1=CCCCC1)C(=O)[C@H](CC(=O)NCC13CC4CC(CC(C4)C1)C3)C2	HT1080-NT tox inconclusive, HT1080 IDH1KD tx inconclusive, KB-3-1 cytotox inconclusive, KB-V1 cytotox 18µM (no result: MCF10A rerep, SW480 rerep)
N#C/C(=C\c1ccncc1)c1nc2ccccc2o1	HT1080-NT tox inconclusive, MCF10A rerep 14.6µM, HT1080 IDH1KD tx inconclusive
O=C(Nc1cccc(S(=O)(=O)Nc2ccc(Cl)cc2)c1)c1ccc(Cl)nc1	HT1080-NT tox inconclusive, HT1080 IDH1KD tx inconclusive, KB-3-1 cytotox inconclusive
CCOc1ccc(NC(=O)CN(C)C(=O)C2CCCC2)cc1OCC	MCF10A rerep 0.65µM
CC[N+]1=C(C)C(C)(C)c2cc(C)ccc21	HT1080-NT tox inconclusive, MCF10A rerep inconclusive, HT1080 IDH1KD tx 5.2µM, KB-3-1 cytotox inconclusive
Cc1cc(C)cc(N(CC(=O)NCC2CCCO2)C(=O)CN2C(=O)COc3ccccc32)c1 (stereo unspecified)	KB-V1 cytotox 13µM
COc1ccc(C(C[N+](=O)[O-])c2c(-c3ccccc3)cc3ccccn23)c(OC)c1 (stereo unspecified)	HT1080-NT tox inconclusive, MCF10A rerep 16µM, HT1080 IDH1KD tx inconclusive, SW480 rerep inconclusive, KB-3-1 cytotox inconclusive, KB-V1 cytotox inconclusive
COc1ccccc1-c1nc2n(n1)C(c1ccccc1Cl)C(C(=O)Nc1cccnc1)=C(C)N2 (stereo unspecified)	none (no result: HT1080-NT tox, MCF10A rerep, HT1080 IDH1KD tx, SW480 rerep)
O=c1c2ccccc2sn1-c1ccccc1F	HT1080 IDH1KD tx inconclusive, KB-3-1 cytotox inconclusive, KB-V1 cytotox inconclusive (no result: MCF10A rerep, SW480 rerep)
CC(OC(=O)c1cc(Br)ccc1O)C(=O)Nc1ccc(S(=O)(=O)N2CCCC2)cc1 (stereo unspecified)	HT1080-NT tox inconclusive, MCF10A rerep inconclusive, HT1080 IDH1KD tx inconclusive, SW480 rerep inconclusive, KB-3-1 cytotox inconclusive, KB-V1 cytotox 23.1µM
C/C(CC(=O)Nc1ccc(OCc2ccccc2)cc1)=N\NC(=O)C(=O)Nc1ccc(C)c(Cl)c1	HT1080-NT tox 18.4µM, MCF10A rerep 10.3µM, HT1080 IDH1KD tx inconclusive, KB-3-1 cytotox inconclusive
COC(=O)c1c(NC(=S)NN2CCN(C)CC2)sc2c1CCC(C)C2 (stereo unspecified)	HT1080-NT tox 18µM, MCF10A rerep inconclusive, HT1080 IDH1KD tx 16µM, KB-3-1 cytotox inconclusive, KB-V1 cytotox inconclusive
